Measurements published in PubChem BioAssay AID1851 (National Center for Advancing Translational Sciences (NCATS), 2009).
The whole screen tested about 16,000 compounds, of which about 4,000 (25%) were called active. Roughly 26% stayed inconclusive and do not appear here. Not all results are given here. Unmarked numbers belong to inactive results. The call rests on the fitted dose curve; in most records, active means well fitted curve in the direction sought with a large enough effect; inconclusive means small, poorly fitted or top-dose-only effect, or effect the other way; inactive means no such curve, though single readings can be large or run the other way.

These compounds were tested against Cytochrome P450 2C9 (Homo sapiens) (UniProt P11712) (assay: Cytochrome panel assay with activity outcomes). Conditions: recombinant CYP, pro-luciferin dealkylation, luminescence, p450-cyp2c9; series mostly up to 57.1 µM; activity, negative = inhibition: at the top concentration.
Chain of Cytochrome P450 2C9 (Homo sapiens) (P11712 whole entry, looked up): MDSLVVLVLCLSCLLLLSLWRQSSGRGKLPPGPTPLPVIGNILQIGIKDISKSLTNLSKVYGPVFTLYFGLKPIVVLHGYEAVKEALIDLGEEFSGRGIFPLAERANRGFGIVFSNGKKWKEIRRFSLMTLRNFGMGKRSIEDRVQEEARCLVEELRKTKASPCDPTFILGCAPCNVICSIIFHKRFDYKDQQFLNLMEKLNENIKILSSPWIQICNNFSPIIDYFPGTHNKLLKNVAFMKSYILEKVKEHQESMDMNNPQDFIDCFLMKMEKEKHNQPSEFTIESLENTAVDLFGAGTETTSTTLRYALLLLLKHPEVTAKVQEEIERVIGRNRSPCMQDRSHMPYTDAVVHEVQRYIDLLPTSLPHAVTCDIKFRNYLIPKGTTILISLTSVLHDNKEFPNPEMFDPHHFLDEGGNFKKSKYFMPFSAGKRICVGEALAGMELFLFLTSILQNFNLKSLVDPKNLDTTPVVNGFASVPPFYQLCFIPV
On the % scale 0 is the no-effect control and ±100 the full control effect.

SMILES | activity, negative = inhibition | AC50
O=C(NCCCN1CCN(c2ccccc2F)CC1)C1CCC(=O)N1C1CCCCC1 (centres undefined) | -1.7% | 
O=C(N/N=C/c1ccccn1)c1ccco1 | 61.6% | 
O=C(COc1cccc2ccccc12)N1c2ccccc2CCc2ccccc21 |  | 2.82 µM (active)
COCC(=O)N1CCC2(CC1)CN(C(c1ccccc1)c1ccccc1)C2 | 6.75% | 
COc1ccccc1N1CCN(C(=O)C(NS(=O)(=O)c2cccs2)c2ccccc2)CC1 (centres undefined) |  | 11.2 µM (active)
CC#C[C@]1(O)CC[C@H]2[C@@H]3CCC4=CC(=O)CCC4=C3[C@H](c3ccc(N(C)C)cc3)C[C@@]21C | -27.4% | 
CC(=O)N(CC(=O)O)c1ccccc1C(=O)O | -20.7% | 
NS(=O)(=O)c1ccc(NCc2ccccc2OCc2ccccc2F)cc1 |  | 3.98 µM (active)
C#CCCCO/N=C1/C[C@@H](O)[C@@H](O)[C@@H]2[C@@H]3C(=O)N(C4CCCCC4)C(=O)[C@H]3CC[C@@H]12 | -15% [at 11.4 µM] | 
O=C(NCCC[N+]1=CC=N[C@H]1c1ccccc1)N1CCCc2nc(-c3ccc(Br)cc3)ccc21 | -48.1% [at 11.4 µM] | 
COCCNc1nc(-c2ccccc2C)nc2ccccc12 | -5.55% [at 2.29 µM] | 
O=C(Nc1ccc2c(c1)OCCO2)C1CCN(C(=O)c2ccccc2)CC1 | -40.1% | 
O=C(Nc1cccc(F)c1)N1CCC2(CC1)CCN(C(=O)c1csnn1)CC2 | -10.3% | 
CCCCCc1nc2c(=O)[nH]c3ccccc3c2o1 | -15.2% | 
C[C@H](CN(C)C)C(O)(c1ccccc1)c1ccccc1 | -5.45% [at 11.4 µM] | 
CC(/C=N/n1c(-c2cccnc2)n[nH]c1=S)=C\c1ccccc1 |  | 10 µM (active)
O=c1c(-c2ccc(F)cc2)nc2cnc(Nc3ccccc3)nc2n1Cc1cccs1 | -6.62% | 
COc1cccc(C(=O)N(Cc2ccccc2)Cc2cc3cc4c(cc3[nH]c2=O)OCCO4)c1 |  | 10 µM (active)
N[C@@H](CS(=O)O)C(=O)O | -5.61% | 
CCOC(=O)c1ccccc1NC(=O)CSc1cccc[n+]1[O-] | 2.23% | 
CC(=O)NC(CCS(C)(=O)=O)C(=O)Nc1c(F)cccc1F (centres undefined) | -3.82% | 
CCOC(=O)c1cc(NC(=O)c2ccc(C)cc2)c(=O)oc1-c1ccccc1 | -18% | 
CCN(CC)CC#CCC(C)(c1ccccc1)c1ccccc1 |  | 15.8 µM (active)
COC(=O)C(Cc1ccc(OC(=O)c2ccc(Cl)cc2)cc1)N1Cc2ccccc2C1=O (centres undefined) |  | 3.16 µM (active)

SMILES | activity, negative = inhibition | AC50
C[C@@H](C(=O)Nc1ccc2ccccc2c1)[C@H]1C[C@]1(C)[C@H](NC(=O)OCc1ccccc1)c1ccccc1 |  | 1.58 µM (active)
O=C(Nc1cccc(F)c1)N1CC[C@@]2(CCCN(C(=O)c3cnccn3)C2)C1 | 1.58% | 
Cc1ccc(S(=O)(=O)O[C@@H]2[C@H]([C@@H]3COC(C)(C)O3)O[C@H]3OC(C)(C)O[C@@H]32)cc1 | 4.54% [at 11.4 µM] | 
O=C(NCCCN1CCC(Cc2ccccc2)CC1)C1CCN(S(=O)(=O)N2CCOCC2)CC1 | -2.95% | 
Clc1ccccc1OCCCCN1CCCC1 | -9.04% | 
Cc1ccc(C)c(C(=O)CN2C3=NCCCN3c3ccccc32)c1 | -20.6% | 
CCn1cc(C(=O)O)c(=O)c2cc3c(cc21)OCO3 | 24.1% [at 25.6 µM] | 
Nc1nc2n[nH]nc2c(=O)[nH]1 | -12.4% [at 25.6 µM] | 
O=C(CC1(O)CCCCC1)OC1CCCC1 | -26.4% [at 11.4 µM] | 
Cc1ccc(CS(=O)(=O)CCC(=O)NCCCN2CCCC2=O)cc1 | -8.86% | 
CCOC(=O)C1=C(c2ccccc2)N=c2s/c(=C\c3ccco3)c(=O)n2C1c1cccs1 (centres undefined) |  | 8.91 µM (active)
Fc1ccc(SCCc2ccncc2)cc1 |  | 2 µM (active)
CC[n+]1c(/C=C/Nc2ccccc2)oc2ccccc21 | 3.83% | 
NC1=C(O)C(=O)[C@H](c2c[nH]c3ccc(OCc4ccccc4)cc23)O1 | -27.4% [at 11.4 µM] | 
COC(=O)c1ccc(C2C(Oc3ccccc3)C(=O)N2CCc2ccc(OC)c(OC)c2)cc1 (centres undefined) | -16.8% | 
O=C(c1cc(C(F)(F)F)cc(C(F)(F)F)c1)N1CCC2(CC1)CN(Cc1ccncc1)C2 |  | 10 µM (active)
COC(=O)[C@@]1(Cc2ccc(OC)cc2)[C@H]2c3cc(C(=O)N4CCCC4)n(CCc4c[nH]c5cc(F)ccc45)c3C[C@H]2CN1C(=O)c1ccccc1 |  | 3.16 µM (active)
C[N+]1(CC(=O)OCCCc2ccccc2)CCOCC1 | -7.29% | 
Cc1ccc(/C=C/C(=O)N2CC(C)CC(C)C2)o1 (centres undefined) |  | 15.8 µM (active)
Cc1cc(C)cc(-n2nnnc2-c2cn(C)nc2C(F)(F)F)c1 | -29.6% | 
O=C(Nc1nnc(-c2ccc(Cl)cc2)o1)Nc1ccccc1Cl | -14.2% | 
O=C(Nc1nc2ccccc2n1Cc1ccccc1)c1ccc(COc2ccccc2[N+](=O)[O-])o1 |  | 2 µM (active)
CSc1nc(NC2CCCC2)c([N+](=O)[O-])c(NC2CCCC2)n1 |  | 2 µM (active)
CCC[C@@H]1O[C@@H]2C[C@@H]3[C@H]4CCC5=CC(=O)C=C[C@@]5(C)[C@H]4[C@H](O)C[C@@]3(C)[C@@]2(C(=O)CO)O1 | -19% [at 25.6 µM] | 

SMILES | activity, negative = inhibition | AC50
O=C(O)CN(CCN(CC(=O)O)CC(=O)O)CC(=O)O.[Mn] | -0.525% [at 11.4 µM] | 
COc1cccc(CNc2ccc3nc(-c4ccc(N)cc4)c(OC)n3n2)c1 | -6.12% | 
CN(C)CCNc1nc2c(c(=O)n(C)c(=O)n2C)n1C | 4.45% [at 11.4 µM] | 
c1ccc(CSCCc2ccncc2)cc1 |  | 0.316 µM (active)
CC1(C)N=C(N)N=C(N)N1CCCCc1ccccc1 | 1.42% [at 11.4 µM] | 
CC(C)NC(=O)N1CC2(CCN(C(=O)c3ccco3)CC2)C1 | 2.28% | 
COc1ccccc1-c1nc(NCCN2CCOCC2)c2ccccc2n1 | 14% [at 2.29 µM] | 
CCCOc1ccc(Cn2c(C)nc([N+](=O)[O-])c2SCC(O)COC)cc1[N+](=O)[O-] (centres undefined) |  | 11.2 µM (active)
Cc1cnc(CNc2ncncc2-c2c(C)noc2C)cn1 | 17.1% [at 2.29 µM] | 
O=C(O)c1c(Cl)c(Cl)c(Cl)c(Cl)c1C(=O)Nc1ccc2cn[nH]c2c1 |  | 0.0794 µM (active)
CCN1CCC[C@@H](OC(=O)C(c2ccccc2)c2ccccc2)C1 | -2.59% [at 25.6 µM] | 
Cn1cc(-c2nc3cnc(N4CCNCC4)nc3n(CCc3ccccc3)c2=O)c2ccccc21 |  | 10 µM (active)
CN1CCN(c2ncc3nc(-c4cc(F)cc(F)c4)c(=O)n(Cc4cccs4)c3n2)CC1 | -23.5% | 
Clc1ccccc1-c1ccc2ncnc(N3CCNCC3)c2c1 | -9.02% [at 2.29 µM] | 
CCOCCn1c(CN(Cc2ccccc2)Cc2ccccc2)nc2c1c(=O)[nH]c(=O)n2C |  | 7.94 µM (active)
COCCn1c(=O)c(-c2cn(C)c3ccccc23)nc2cnc(Oc3cccc(Cl)c3)nc21 | -20.2% | 
CN1CCc2[nH]nc(-c3n[nH]c4c3CN(C)CC4)c2C1 | 3.89% [at 11.4 µM] | 
CNC(=O)c1nnn(Cc2ccccc2)c1NC(=O)C(F)(F)F |  | 12.6 µM (active)
C[C@@H](CNC(N)=O)NC(N)=O | 20.8% [at 11.4 µM] | 
O=C(c1cccc(F)c1)N1CCC2(CCCN(c3ncccn3)C2)CC1 |  | 15.8 µM (active)
O=C(O)c1ccc(OCc2ccccc2)c(Cl)c1 | -17.5% [at 11.4 µM] | 
CN(C)c1ncnc2c1ncn2CCn1cnc2c(N(C)C)ncnc21 | -7.75% [at 11.4 µM] | 
c1ccc(C(c2ccccc2)N2CCCC3(CCNCC3)C2)cc1 | -17.7% | 
Cc1nn(-c2ccccc2)c2c1C(c1ccc(O)c(O)c1)N1C(=N2)C(Nc2ccccc2)=Nc2ccccc21 (centres undefined) |  | 1.26 µM (active)

SMILES | activity, negative = inhibition | AC50
CC(=O)n1c(COS(C)(=O)=O)nc2ccccc21 | -7.23% [at 11.4 µM] | 
Cc1c(/C=C2\SC(=O)N(CC(=O)Nc3ccc4c(c3)OCO4)C2=O)c2ccccc2n1C | -9.41% | 
CCOC(=O)c1ccccc1NC(=O)/C(C)=C/C(=O)O | -17% | 
O=C(Cc1ccccc1)NCCSCc1ccc(Cl)cc1 |  | 3.98 µM (active)
CCCOc1ccc(CSC(CC(=O)O)C(=O)O)cc1 (centres undefined) | -5.81% | 
COc1ccccc1-c1cncnc1-n1ccnc1 | -14.3% [at 2.29 µM] | 
N#CC(=C(/N)Sc1ccccc1N)/C(C#N)=C(/N)Sc1ccccc1N | 3.74% | 
N#C[C@@H](N=Nc1ccccc1C(=O)O)C(N)=O | -3.32% [at 11.4 µM] | 
Brc1ccc2ncnc(Nc3cccc4ccccc34)c2c1 |  | 2.51 µM (active)
CCOC(=O)c1c(NC(=S)Nc2ccccc2)sc2c1CCN(CCc1ccccc1)C2 |  | 0.282 µM (active)
C[N+](C)(C)/N=C\c1ccc(O)c(O)c1 | -5.12% [at 11.4 µM] | 
S=C(Nc1ccc2c(c1)Cc1ccccc1-2)Nc1ccc2c(c1)Cc1ccccc1-2 | 1.69% [at 11.4 µM] | 
CC(C)CN=C(N)N=C(N)N | -6.17% [at 11.4 µM] | 
CCOC(=O)CCc1c(C)nc2ncnn2c1C | -3.02% | 
O=C(NCCc1ccccc1)C(=O)NN=C1CCCC1 | -22.4% | 
O=C(CSc1nnc2c3ccccc3c3ccccc3c2n1)Nc1ccccc1 |  | 2.51 µM (active)
CN1[C@@H]2CC[C@H]1CC(OC(c1ccccc1)c1ccccc1)C2 (some centres undefined) |  | inactive
O=[N+]([O-])c1ccccc1N=Nc1c(O)[nH]c2ccc(S(=O)(=O)O)cc12 | -11% [at 11.4 µM] | 
CCOc1ccc(C(=O)CCC(=O)O)cc1 | 13.4% | 
C/C(=N\Nc1nnc(C)c(=O)[nH]1)C(=O)O | 23.7% | 
COc1ccc2nc3cc(Cl)ccc3c(Nc3ccc(O)c(CN4CCN(C)CC4)c3)c2c1 | -28.4% [at 11.4 µM] | 
NC(=O)NC(=O)[C@H]1CCCC[C@@H]1C(=O)O | 7.71% [at 11.4 µM] | 
